Experimental findings from PubChem BioAssay (NCATS) are described below.

Structures are written as SMILES. Inconclusive results are not listed. A call without a number means that no potency is given here. Active and inactive are the calls of the source. Unless noted, the call rests on the fitted dose curve; in most records, active means well fitted curve in the direction sought with a large enough effect; inconclusive means small, poorly fitted or top-dose-only effect, or another doubt; inactive means no such curve, though single readings can be large; an effect the other way counts as inactive or inconclusive.

Test [1] addresses Glucagon-like peptide 1 receptor (Homo sapiens) (UniProt P43220). Description: qHTS of GLP-1 Receptor Agonists: LOPAC Validation (AID 624148).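 Further: higher luminescence signal means agonism.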 An outline of the steps:
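HEK293 cells stably co-expressing a cAMP-responsive luciferase reporter and a hypersensitive GLP-1R were plated 12 h at 37 °C and exposed to compounds for 4-6 hr at 37 °C, 5% CO2. Luminescence was read 12 min after adding detection reagent.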

The nature of test [2]: qHTS of Nrf2 Activators: LOPAC Validation (AID 624149). Put shortly:
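Luminescence read-out of ARE-luciferase activation: AREc32_Fluc cells treated with compounds for 24 hr at 37 deg C, then lysed with Steady-Glo for 30 min at room temperature before reading.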
A general note: Quantitative high-throughput screening tests each substance at several concentrations.

Test [3] is described as follows: HTS Assay for Allosteric Antagonists of the Human D2 Dopamine Receptor: Hit Validation in HTRF (AID 624455). Further: potency means the concentration at half of the fitted maximal effect.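 Further: stable D1 dopamine receptor cell line scored for blocking the D1 response.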 Put shortly:
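First, antagonism was screened by calcium flux in a force-coupled, inducible Hek293 Trex D2 line challenged with EC80 dopamine. Hits then went into an HTRF assay in cells stably expressing D1, testing inhibition of the D1 response.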
A general note: In TR-FRET formats the signal depends on donor and acceptor labels being close together.

Test [4] is described as follows: Cytotoxicity counterscreen for NFkB agonists and antagonists (AID 624476).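 Further: cells exposed to compound for 48 hours.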 In general terms: A counterscreen serves to expose hits that act by an unwanted route or on another target.
The nature of test [5]: qHTS Assay for Identification of Small Molecule Agonists for NFkB Signaling Pathway. (AID 624478).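 Further: compounds tested together with TNF alpha at its EC50 of 10 pM.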 Put shortly: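 ME-180 cervical carcinoma, stable NFkB-RE beta-lactamase reporter; 1000 cells/well, overnight attachment; cpd + TNF alpha 10 pM final, 5 h 37 C; LiveBLAzer 2 h RT; FRET 460/530 nm, ex 405 nm.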
The nature of test [6]: qHTS Assay for Identification of Small Molecule Antagonists for NFkB Signaling Pathway. (AID 624479; calls by dose curve;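 further: pathway stimulated with TNF alpha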).
A short description of test [7]: Cell Proliferation Assay against the TMD8 Cell Line (AID 651645).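 Further: cells exposed to compound for 48 h before reading.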 Conditions: TMD8 DLBCL cell line proliferation/viability; at 46.1 µM (top of the series). Put shortly: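 Luminescent ATP read-out (CellTiter-Glo, 15 min RT) after 48 h compound exposure of log-growing TMD8 cells at 37C; percent activity scaled between DMSO as 100% and 9.2 uM bortezomib final as 0%.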

The nature of test [8]: Cell Proliferation Assay against the HBL1 Cell Line (AID 651646).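 Further: cells exposed to compound for 48 h before reading.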 Conditions: HBL1 DLBCL cells; at 46.1 µM (top of the series). The text has this:
One class of targeted therapeutics showing early clinical success in killing of ABC DLBCL lines are small molecule inhibitors of the Bruton tyrosine kinase (BTK) 11.
Prior to any combination assays, using an NCATS developed oncology compound library called the Mechanism of Interrogation Plate (MIPE), two well studied ABC DLBCL lines (TMD8 and HBL1) were screened using a cell viability assay (CellTiterGlo) and a 12-point titration series for each single agent. These initial experiments offered insight into the concentration range that offered the best coverage of activity and non-activity to assure relevant data is generated. […]
A total of 500 log growing HBL1 cells are seeded per well in 5 uL of a RPMI with glutamine (or Glutamax), without phenol red plus 5% FBS and 1X Pen/Strep into 1536 -solid white high base tissue culture treated Greiner One Bio Plates (789173-F) using a multidrop combi dispenser and a small sterile cassette. […] The plates are then spun at 1000 rpms to remove bubbles and incubated for 15 minutes at room temperature before read on a ViewLux using a luminescent filter with a 10 second exposure. The relative luciferase units are used to calculated percent activity using DMSO as 100% and Bortezomib as 0%.

A short description of test [9]: Cell Proliferation Assay against the TMD8 Cell Line (Caspase readout at 16 hrs) (AID 651712). An outline of the steps:
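TMD8 cells (500/well) in phenol-red-free RPMI with glutamine, 5% FBS, were exposed to compounds for 16 h at 37 °C. Caspase 3/7 activation was read by Caspase-Glo luminescence; percent activity normalised to DMSO (0%) and 9.2 uM bortezomib final (100%).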

A short description of test [10]: Cell Proliferation Assay against the TMD8 Cell Line (Caspase readout at 8 hrs) (AID 651713). Put shortly: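 Seed log-phase TMD8 cells, add compound by pin tool, incubate 8 h at 37C under 5% CO2, equilibrate to room temperature, add Caspase-Glo, wait 15 min, read luminescence; percent activity uses DMSO and 9.2 uM bortezomib controls.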

Sequence of Glucagon-like peptide 1 receptor (Homo sapiens) (P43220 whole entry, looked up): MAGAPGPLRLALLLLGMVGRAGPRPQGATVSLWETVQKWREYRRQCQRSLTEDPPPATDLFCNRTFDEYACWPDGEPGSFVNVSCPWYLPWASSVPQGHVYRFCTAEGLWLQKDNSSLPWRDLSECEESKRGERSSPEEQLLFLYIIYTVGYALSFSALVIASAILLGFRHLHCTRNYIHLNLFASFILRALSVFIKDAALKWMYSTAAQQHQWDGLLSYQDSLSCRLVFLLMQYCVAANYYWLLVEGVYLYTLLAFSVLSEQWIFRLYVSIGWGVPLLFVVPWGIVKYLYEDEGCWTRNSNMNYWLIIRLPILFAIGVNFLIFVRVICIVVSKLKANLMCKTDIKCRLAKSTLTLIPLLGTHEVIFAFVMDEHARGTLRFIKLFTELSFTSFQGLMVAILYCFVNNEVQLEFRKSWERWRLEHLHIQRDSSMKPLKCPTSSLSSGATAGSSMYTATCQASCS

As for `CC(NC(C)(C)C)C(=O)c1cccc(Cl)c1` (stereo unspecified), the compound was classed as inactive in test [1] and in [2]. For the same compound, the Potency entry in test [3] is “inactive”.
As to `O=C(O)CCCc1ccc(N(CCCl)CCCl)cc1`, the compound was classed as inactive in test [1] and in test [2]. Moreover, in test [3], the Potency result was “inactive”.
Regarding `CCC1(c2ccc(N)cc2)CCC(=O)NC1=O` (stereo unspecified), the result in [1] and in [2] was inactive. In addition, in [3], the Potency result is “inactive”.
In the case of `CN1C(=O)CCS(=O)(=O)C1c1ccc(Cl)cc1` (stereo unspecified), the outcome in [1] and in [2] was inactive. For the same compound, in [3], the Potency entry was “inactive”.
For the compound `O=P1(N(CCCl)CCCl)NCCCO1` (stereo unspecified), the result in test [1], in test [2], in test [4], in test [5], in test [6] and in test [9] was inactive. For the same compound, the compound was classed as inactive in test [10]. Moreover, the Potency entry in test [3] was “inactive”. Besides, the viability (% of control) in test [7] amounted to 114%. In addition, the viability, percent of control in [8] is 108%.
As for `CC(C)(C)NCC(O)c1ccccc1Cl` (stereo unspecified), in test [2], the call was inactive. In [3], the Potency entry is “inactive”.
In the case of `C=C(C)[C@H]1CN[C@H](C(=O)O)[C@H]1CC(=O)O`, the outcome in test [1] and in test [2] was inactive. Besides, the Potency result in [3] is “inactive”.
As to `COc1ccc2c(c1OC)C(=O)O[C@H]2[C@@H]1c2cc3c(cc2CCN1C)OCO3`, the result in test [1] and in test [2] was inactive. Moreover, in test [3], the Potency result was “inactive”.
As to `O=C(CCCN1CCC2(CC1)C(=O)NCN2c1ccccc1)c1ccc(F)cc1`, the compound was called inactive in test [1] and in test [2]. For the same compound, the Potency entry in test [3] is “inactive”.
Take `CC(C)C[C@H]1C(=O)N2CCC[C@H]2[C@]2(O)O[C@](NC(=O)[C@@H]3C=C4c5cccc6[nH]c(Br)c(c56)C[C@H]4N(C)C3)(C(C)C)C(=O)N12`: in [3], the Potency is 3.26 µM (active).
Turning to `CC(C)N(CCC(C(N)=O)(c1ccccc1)c1ccccn1)C(C)C` (stereo unspecified), the result in [1] and in [2] was inactive. Further, in test [3], the Potency entry was “inactive”.
For `CCCCC/C=C\C/C=C\C/C=C\C/C=C\CCCC(=O)NCC(=O)O`, the compound was called inactive in test [1] and in [2]. Moreover, the Potency entry in [3] is “inactive”.
As to `O=c1[nH]oc2c1CCNC2`, the compound was classed as inactive in [1] and in test [2]. In addition, in test [3], the Potency result was “inactive”.
On to `NCCc1ccc(O)cc1`, for which the compound was classed as inactive in test [1] and in [2].
On to `Cc1ncsc1CCCl`, for which the result in [1] and in test [2] was inactive. In test [3], the Potency result was “inactive”.
As for `CC(C)c1cccc(C(C)C)c1O`, the call in test [1] and in test [2] was inactive. Besides, the Potency entry in test [3] is “inactive”.
